The structures appear in SMILES notation.

Assay type in all cases: functional
Assay [1] addresses Solute carrier family 2, facilitated glucose transporter member 1 (Homo sapiens) (UniProt P11166). Kind of assay: ST_JUDE_LEISH: Cytotoxicity at 2uM final concentration against transgenic Leishmania Mexicana promastigotes LmGLUT1 that are glucose transport deficient and complemented with the human glucose transporter GLUT1. Activity is measured by DNA content using SYBR green in vitro.

The target in assay [2] is Hexose transporter 1 (Plasmodium falciparum) (UniProt O97467). Kind of assay: ST_JUDE_LEISH: Cytotoxicity at 2uM final concentration against transgenic Leishmania Mexicana promastigotes LmPfHT that are glucose transport deficient and complemented with the Plasmodium falciparum hexose transporter. Activity is measured by DNA content using SYBR green in vitro.
Assay [3] concerns the target Glucose transporter (Leishmania mexicana) (UniProt O61059). Briefly: ST_JUDE_LEISH: Cytotoxicity at 2uM final concentration against transgenic Leishmania Mexicana promastigotes LmGT2 that are glucose transport deficient and complemented with the L. Mexicana glucose transporter 2. Activity is measured by DNA content using SYBR green in vitro.

Solute carrier family 2, facilitated glucose transporter member 1 (Homo sapiens), sequence (P11166 whole entry): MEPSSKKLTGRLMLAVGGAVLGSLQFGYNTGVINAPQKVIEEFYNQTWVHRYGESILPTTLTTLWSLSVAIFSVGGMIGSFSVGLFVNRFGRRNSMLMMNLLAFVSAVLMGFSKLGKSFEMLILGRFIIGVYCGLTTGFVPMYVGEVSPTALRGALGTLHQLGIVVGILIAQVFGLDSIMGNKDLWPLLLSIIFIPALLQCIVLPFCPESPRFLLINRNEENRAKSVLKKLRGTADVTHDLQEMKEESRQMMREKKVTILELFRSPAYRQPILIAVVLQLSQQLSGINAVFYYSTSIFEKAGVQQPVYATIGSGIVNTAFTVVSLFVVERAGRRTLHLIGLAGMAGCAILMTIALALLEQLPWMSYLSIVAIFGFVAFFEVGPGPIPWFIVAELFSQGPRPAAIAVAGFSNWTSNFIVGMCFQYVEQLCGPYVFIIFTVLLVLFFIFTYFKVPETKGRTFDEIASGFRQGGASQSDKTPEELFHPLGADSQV

As to `CC[C@H](C)[C@@H](C(=O)N1CCOCC1)N1CC[C@H](NS(=O)(=O)CC(C)(C)c2ccc(Cl)cc2)C1=O`, the inhibition is 0.22% in assay [1], 0.79% in assay [2] and -1.13% in assay [3].
In the case of `N#CCSc1nnc(-c2ccccc2)c2ccccc12`, the figures for the inhibition in assay [1], in assay [2] and in assay [3] were 2.6%, 9.44% and -0.1%, respectively.
Take `C=Cc1c(C2CCN(CCCCNC(=O)c3ccc(-c4ccc(C#N)cc4)cc3)CC2)ccc2c1CCCC2`: the inhibition was found to be 1.77% in assay [1], 4.14% in assay [2] and 1.54% in assay [3].
For `O=C(Nc1ccccc1Br)N[C@@H]1CCN(c2ccnc3ccccc23)C1`, in that order: 4.02%, 5.95% and 3.01%.
For `N#Cc1ccc(NC(=O)Nc2ccc3c(c2)CCN(C2CCC2)CC3)cc1`, the inhibition is 5.18% in assay [1], 4.41% in assay [2] and 3.26% in assay [3].
The like results for `CN1CCCN(Cc2ccc(-c3cccc(NC(=O)c4ccc(Cl)cc4)c3)cc2)CC1` were, in that order, 3.92%, 0.88% and 0.76%.
Consider `COCc1ccc(CN2CCC(C(=O)Nc3ccc(-c4nc5ccccc5[nH]4)cc3)CC2)o1`, for which the inhibition stood at 7.66% in assay [1], 5.18% in assay [2] and 5.81% in assay [3].
On to `N#Cc1cccc(NC(=O)C2=C(CCc3ccc4c(c3)OCO4)NC(=O)NC2c2cccc(C#N)c2)c1` (configuration not stated), for which the inhibition in assay [1] was -0.43%; in assay [2] it was 0.52%; in assay [3], -0.7%.
For `CC(C)c1ccc(N(CC(=O)N/N=C/c2ccc(C(F)(F)F)cc2)S(=O)(=O)c2ccc(C(F)(F)F)cc2)cc1`, in that order: 4.88%, 2.56% and 3.25%.
Take `COc1ccc(Nc2nccc(NCCNC(=O)Nc3ccccc3F)n2)cc1`: the inhibition in assay [1] is 2.23%; in assay [2], 3.75%; in assay [3], -0.4%.
Turning to `CCC(C)NC(=O)CN1CN(c2ccccc2)C2(CCN(C(=O)c3ccc(-c4ccccc4)cc3)CC2)C1=O` (configuration not stated), the inhibition in assay [1] came to 8.23%; in assay [2], 11.5%; in assay [3], 7.73%.
The like results for `Cc1n[nH]c2ccc(-c3cc(OC[C@@H](N)Cc4ccccc4)cnc3-c3cc4ccccc4s3)cc12` were, in that order, 8.58%, 3.69% and 2.02%.
In the case of `O=C(CCCCCNC(=O)c1ccc(O)c(-c2ccc(Cl)c(Cl)c2)c1)NC1CCCc2ccccc21` (configuration not stated), the inhibition in assay [1] is 2.15%; in assay [2] it was 2.14%; in assay [3] it was 2.15%.
`O=C(C1CCN(C(c2ccccc2)c2ccc(Cl)c(Cl)c2)CC1)N1CC=CC1` (configuration not stated): the results for the inhibition in assay [1], in assay [2] and in assay [3] were 0.54%, 3.99% and -0.23%, respectively.
Take `Cc1cccc2nc(-c3cccc(-c4ccc(CN5CCC(C(N)=O)CC5)cc4)c3)[nH]c12`: the results for the inhibition in assay [1], in assay [2] and in assay [3] were 9.22%, 9.68% and 9.06%, respectively.
As to `COc1ccc2nccc([C@@H](O)CN3CCC(NCc4cc5ccccc5nc4O)CC3)c2c1`, the inhibition was 1.8% in assay [1], 1.94% in assay [2] and 2% in assay [3].
The like results for `Oc1ccc(-c2cncc(NCc3ccc(F)c(F)c3)c2)cc1` were, in that order, 7.16%, 7.41% and 7.98%.
Regarding `O=C(NCCCCN1CCC(c2ccc3c(c2OCCOCCO)CCCC3)CC1)c1ccc(-c2ccc(C(F)(F)F)cc2)cc1`, the inhibition was determined as 0.77% in assay [1], 2.47% in assay [2] and 0.76% in assay [3].
With `Cc1nc(Nc2ccc(F)cc2)nc(N2CCc3ccccc3[C@@H]2C)c1C`, the inhibition in assay [1] was 3.94%; in assay [2], 5.21%; in assay [3], 1.46%.
As for `Cc1sc2ncnc(Sc3nnc(N)s3)c2c1C`, the inhibition in assay [1] stood at 2.03%; in assay [2] it was 3.89%; in assay [3], 1.09%.
In the case of `O=C(Nc1ccc(-c2ccc(-c3nc4ccccc4[nH]3)cc2)cc1)Nc1ccc(Cl)c(Cl)c1`, the results for the inhibition in assay [1], in assay [2] and in assay [3] were 3.78%, 2.21% and -4.96%, respectively.
The like results for `Cc1nc(NC(=N)N)nc2cc3c(cc12)CCC3` were, in that order, 0.91%, 0.44% and 0.48%.
In the case of `Fc1ccc2[nH]c(-c3ccc(-c4cccc(CN5CCCCC5)c4)cc3)nc2c1`, the inhibition in assay [1] is 1.59%; in assay [2] it was 1.72%; in assay [3], 1.72%.
`CN(C)c1cc(NC(=O)Nc2ccccc2)c2ccccc2n1`: the inhibition in assay [1] came to 2.21%; in assay [2], 5.06%; in assay [3], 2.82%.
With `CCCCCCN1CCCN(Cc2ccc(C(=O)Nc3cccc(CC)c3)cc2)CC1`, the inhibition came out at 4.76% in assay [1], 3.36% in assay [2] and 8.83% in assay [3].
The like results for `COc1ccc(NC(=O)c2cccc(Br)c2)cc1N1CCN(CCCCCCCN2CCN(c3cc(NC(=O)c4cccc(Br)c4)ccc3OC)CC2)CC1` were, in that order, 3.47%, 2.27% and 0.78%.
For the molecule `CCN(CC)S(=O)(=O)c1ccc(CCOCCCCCNCC(O)c2cc(Cl)c(N)c(Cl)c2)s1` (configuration not stated), the figures for the inhibition in assay [1], in assay [2] and in assay [3] were 2.8%, -2.21% and 1.26%, respectively.
The like results for `CN1CCCN(Cc2ccc(-c3ccc(NC(=O)c4ccc(Cl)cc4)cc3)cc2)CC1` were, in that order, 63.1%, 50% and 50.7%.
On to `FC(F)(F)c1ccc(-c2cncc(-c3ccc(C(F)(F)F)cc3)n2)cc1`, for which the values for the inhibition in assay [1], in assay [2] and in assay [3] were -1.94%, -1.14% and -1.64%, respectively.
Take `CCN(CCCN1CCCCC1)c1cc(C)nc(Nc2ccc(C(C)C)cc2)n1`: the inhibition is -0.68% in assay [1], 1.56% in assay [2] and 2.4% in assay [3].
As for `O=c1cc(NCCCNC2CCCc3c2cc(Cl)c(Cl)c3Cl)[nH]c2ccccc12` (configuration not stated), the inhibition in assay [1] is -3.43%; in assay [2] it was 1.1%; in assay [3] it was 0.08%.
Regarding `COc1ccc(N2C(=O)c3c(c4ccccc4n3C)C2c2ccccc2O)cc1` (configuration not stated), the inhibition in assay [1] worked out at 6.27%; in assay [2] it was 4.4%; in assay [3] it was 5.53%.
`COc1ccc(S(=O)(=O)N2CCCC(C)C2)cc1N1CCN(C(=O)c2ccc([N+](=O)[O-])o2)CC1` (configuration not stated): the inhibition in assay [1] was 1.83%; in assay [2], 0.28%; in assay [3], 0.09%.
As for `CCCC(C)Nc1nc(C)cc(N[C@@H](Cc2ccccc2)C(=O)Nc2ccccc2)n1` (some centres not stated), the inhibition in assay [1] was determined as 2.98%; in assay [2] it was 3.18%; in assay [3] it was 0.41%.
For `O=C(N1CCN(c2ccc(C(F)(F)F)cc2[N+](=O)[O-])CC1)C(Cl)(Cl)Cl`, in that order: 3.26%, 3.64% and 1.86%.
In the case of `CCc1c[nH]c2c(N3CCCC3=O)cc(C(=O)N[C@@H](Cc3ccccc3)[C@H](O)CNC(C)(C)c3cccc(OC)c3)cc12`, the inhibition in assay [1] was -0.15%; in assay [2], 1.3%; in assay [3] it was 1.9%.
Turning to `COc1cc(NC(=O)c2c(-c3c(F)cccc3Cl)noc2C)c(OC)cc1Cl`, the results for the inhibition in assay [1], in assay [2] and in assay [3] were -2.64%, -1.52% and -4.01%, respectively.
Take `CCCNC(=O)C1Cc2c([nH]c3ccc(Br)cc23)C2(CCN(CCc3ccccc3)CC2)N1` (configuration not stated): the inhibition in assay [1] was -1.4%; in assay [2] it was 0.12%; in assay [3] it was 1.33%.
As to `N=c1n(CCN2CCCCC2)c2ccccc2n1CC(O)c1cccc(Br)c1` (configuration not stated), the inhibition in assay [1] worked out at 3.65%; in assay [2], 4.03%; in assay [3], 3.65%.
Turning to `Cc1cc(C)c(-c2n[nH]c3c2C(c2cccc(Cl)c2)N(Cc2ccco2)C3=O)c(O)c1` (configuration not stated), the inhibition was 1.7% in assay [1], 5.35% in assay [2] and 1.37% in assay [3].
Take `COc1cccc(C2CCN(CCCCNC(=O)c3ccc(NC(=O)c4ccc(Cl)cc4)cc3)CC2)c1`: the inhibition is 2.77% in assay [1], 2.82% in assay [2] and 3.37% in assay [3].
For `Cc1c(Cn2ncc(N3CC(C)NC(C)C3)c(Cl)c2=O)cccc1NC(=O)Nc1ccc(-c2ccccc2)cc1` (configuration not stated), the values for the inhibition in assay [1], in assay [2] and in assay [3] were 4.08%, 3.21% and 5.17%, respectively.
Take `COc1c(C2CCN(CCCCNC(=O)c3cccc(-c4ccc(C(F)(F)F)cc4)c3)CC2)ccc2c1CCCC2`: the results for the inhibition in assay [1], in assay [2] and in assay [3] were 2.51%, 1.75% and 11.1%, respectively.
For `CCNc1cc(C(=O)N[C@@H](Cc2ccccc2)[C@H](O)CNCc2cc(OC)cc(OC)c2)cc(N2CCCS2(=O)=O)c1`, in that order: 1.6%, 2.17% and -0.47%.
Turning to `CO/C(=C\C=C\c1cc2cc(Cl)c(Cl)cc2[nH]1)C(=O)NCCN1CCCCC1`, the inhibition in assay [1] came to 0.85%; in assay [2] it was 1.14%; in assay [3], 0.35%.
As for `COc1ccccc1CCNc1nc(C)cc(N[C@@H](Cc2ccccc2)C(=O)Nc2ccccc2)n1`, the values for the inhibition in assay [1], in assay [2] and in assay [3] were 12%, 10.7% and 8.65%, respectively.
Regarding `COc1cc2c(cc1OC)C(C(=O)Nc1cc(OC)c(OC)c(OC)c1)C(c1ccc(SC)cc1)N(C)C2=O` (configuration not stated), the inhibition in assay [1] stood at 1.51%; in assay [2], 0.98%; in assay [3] it was 2.73%.
Turning to `CCNc1cc(C(=O)N[C@@H](Cc2ccccc2)[C@H](O)CN[C@@H]2CCc3ccccc32)cc(N2CCCCS2(=O)=O)c1`, the results for the inhibition in assay [1], in assay [2] and in assay [3] were 1.06%, 1.96% and 1.17%, respectively.
For `Cc1[nH]c(C)c(-c2ccc(Oc3ccc(O)cc3)cc2)c(=O)c1Cl`, the inhibition in assay [1] was 3.19%; in assay [2], 1.48%; in assay [3], -5.02%.
For the molecule `Nc1c2c(nc3ccc(Oc4ccc(Cl)cc4)cc13)CCCC2`, the inhibition is 60.9% in assay [1], 70.5% in assay [2] and 40.5% in assay [3].
As for `CC(CCNc1c2ccccc2nc2ccccc12)N1CCN(C)CC1` (configuration not stated), the inhibition in assay [1] is 30.8%; in assay [2] it was 29.1%; in assay [3] it was 20.8%.
With `COc1ccc(-c2c(-c3ccc(OCc4ccccc4)cc3O)n[nH]c2C(F)(F)F)cc1`, the results for the inhibition in assay [1], in assay [2] and in assay [3] were 3.36%, 1.26% and 1.92%, respectively.
On to `CCN(CC)Cc1cc(NC(=O)c2ccccc2O)ccc1Oc1ccc(Cl)cc1`, for which the results for the inhibition in assay [1], in assay [2] and in assay [3] were 2.02%, 0.32% and 1.46%, respectively.
For `CN(Cc1cccc(O)c1)C1CCN(c2cc(NC(=O)c3ccc(F)cc3)ccn2)CC1`, in that order: 2.02%, 3.1% and 3.78%.

Usually inhibition stands for the change of the read-out against control, counted positive when it falls.

The values are drawn from ChEMBL document CHEMBL3433997, “St. Jude Leishmania screening dataset” (2016).
